{"source": "PubChem BioAssay AID686979", "about": "(National Center for Advancing Translational Sciences (NCATS), 2013)", "note": "Among all 420,000 compounds or so, about 50,000 (12%) were called active. Not shown: some 26% with an inconclusive outcome. The call rests on the fitted dose curve; in most records, active means well fitted inhibition curve with a large enough effect; inconclusive means small, poorly fitted or top-dose-only effect; inactive means flat fitted curve, though single readings scatter. Shown is part of a subset that was picked to be rich in actives. On the % scale 0 is the no-effect control and ±100 the full control effect; potency means the concentration at half of the fitted maximal effect."}
{"test": "qHTS for Inhibitors of human tyrosyl-DNA phosphodiesterase 1 (TDP1): qHTS in cells in presence of CPT; further: nearly all actives have a fitted effect of over 55% in size", "conditions": "chicken DT40 Tdp1-/-;hTDP1 cells + 20 nM CPT, ATP luminescence, 48 h; series mostly up to 46.2 µM; activity change, negative = growth inhibition: at the top concentration", "outline": "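Chicken DT40 Tdp1-/- cells complemented with human TDP1, 400 cells/well, exposed to compounds plus 20 nM camptothecin for at least 48 h at 37 C; viability read as ATP content by CellTiter-Glo luminescence.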"}
{"smiles": "COC(=O)c1cc(NC(=O)CCS(=O)(=O)c2cc(Br)cc3c2N(C(=O)C2CC2)CC3)cc(C(=O)OC)c1", "activity change, negative = growth inhibition": "-2.75% (inactive)"}
{"smiles": "CCS(=O)(=O)c1ccc2c(c1)N(S(=O)(=O)c1ccccc1)CC(C(=O)O)O2", "note": "(stereo not given)", "activity change, negative = growth inhibition": "4.61% (inactive)"}
{"smiles": "O=C1CCN(CCCc2ccccc2)CCN1CCO", "activity change, negative = growth inhibition": "3.81% (inactive)"}
{"smiles": "O=C(NCCO)C(=O)NCC(c1ccc2c(c1)OCO2)N1CCN(c2ccc(F)cc2)CC1", "note": "(stereo not given)", "activity change, negative = growth inhibition": "2.47% (inactive)"}
{"smiles": "COc1cc2c(cc1OC)C(c1ccncc1)CC(=O)N2", "note": "(stereo not given)", "activity change, negative = growth inhibition": "3.17% (inactive)"}
{"smiles": "Cc1cccc(C)c1OCCN1CCOCC1", "activity change, negative = growth inhibition": "0.496% (inactive)"}
{"smiles": "O=C(Nc1ccc2nc3n(c(=O)c2c1)CCCC3)c1ccc(Cl)nc1", "activity change, negative = growth inhibition": "-13.5% (inactive)"}
{"smiles": "COc1ccc(S(=O)(=O)N2CCN(C(C)C(=O)Nc3ccc(C(C)C)cc3)CC2)cc1", "note": "(stereo not given)", "Potency": "29.1 µM (active)"}
{"smiles": "CCNC(=S)Nc1cccc(Cl)c1C", "activity change, negative = growth inhibition": "-13.1% (inactive)"}
{"smiles": "CCOc1ccccc1N(CC)C(=O)c1cc2ccc3cccnc3c2[nH]1", "Potency": "5.8 µM (active)"}
{"smiles": "O=C(c1cn(CC2CCCN(Cc3cc4ccccc4s3)C2)nn1)N1CCCC1", "note": "(stereo not given)", "activity change, negative = growth inhibition": "11.8% (inactive)"}
{"smiles": "COCc1cc(C(C)=O)ccc1OC", "activity change, negative = growth inhibition": "-3.55% (inactive)"}
{"smiles": "O=S(=O)(Nc1ccccc1Br)c1cccs1", "activity change, negative = growth inhibition": "9.21% (inactive)"}
{"smiles": "O=C(NCCc1ccccn1)c1nc(Cn2cc([N+](=O)[O-])cn2)no1", "activity change, negative = growth inhibition": "5.17% (inactive)"}
{"smiles": "Cc1cc2c(C)nc(N/N=C/c3ccccc3)nc2o1", "activity change, negative = growth inhibition": "0.913% (inactive)"}
{"smiles": "O=C(c1ccco1)N1CCN(c2cccc(Cl)c2)CC1", "activity change, negative = growth inhibition": "-25.2% (inactive)"}
{"smiles": "Cc1ccccc1C(=O)Nc1ccc(N2CCCCCC2)cc1", "Potency": "14.6 µM (active)"}
{"smiles": "COCCn1c(SCC(=O)Nc2ccc(F)cc2F)nc2c(c1=O)SCC2", "activity change, negative = growth inhibition": "-8.27% (inactive)"}
{"smiles": "CCOC(=O)C1CCN(C(=O)CN2C(=O)c3cccnc3Oc3ccc(C)cc32)CC1", "activity change, negative = growth inhibition": "1.02% (inactive)"}
{"smiles": "COc1ccc(OCC(=O)N2CCOCC2)cc1", "activity change, negative = growth inhibition": "-13.8% (inactive)"}
{"smiles": "COc1ccc(C(=O)NCC[N+](C)(C)C)cc1", "activity change, negative = growth inhibition": "2.69% (inactive)"}
{"smiles": "CC(C)c1nc2cc(C(=O)NC(C)c3cnn(C)c3)ccc2o1", "note": "(stereo not given)", "activity change, negative = growth inhibition": "4.73% (inactive)"}
{"smiles": "CCc1cccc(C)c1NS(=O)(=O)c1ccc(-c2cc(C)no2)s1", "Potency": "0.411 µM (active)"}
{"smiles": "Cc1csc(NC(=O)Nc2ccccc2[N+](=O)[O-])n1", "activity change, negative = growth inhibition": "0.264% (inactive)"}
{"smiles": "CC(C)CC(=O)N/C(N)=N/c1nc2ccccc2s1", "Potency": "23.1 µM (active)"}
{"smiles": "O=[N+]([O-])c1ccccc1/C=C/CN1CCCC(CO)C1", "note": "(stereo not given)", "activity change, negative = growth inhibition": "-0.367% (inactive)"}
{"smiles": "CCN(CC(=O)Nc1cc(Cl)ccc1C)C(=O)Cn1c(=O)cnc2ccccc21", "activity change, negative = growth inhibition": "18.2% (inactive)"}
{"smiles": "CC1CCN(C(=O)CCc2nnc3ccc(NCc4ccco4)nn23)CC1", "activity change, negative = growth inhibition": "-29.9% (inactive)"}
{"smiles": "CCc1nccn1S(=O)(=O)c1cccc([N+](=O)[O-])c1", "activity change, negative = growth inhibition": "5.21% (inactive)"}
{"smiles": "CC(=O)Nc1ccc(S(=O)(=O)Oc2ccc(/C=N/N=C3/NC(=O)C(CC(=O)O)S3)cc2)cc1", "note": "(stereo not given)", "activity change, negative = growth inhibition": "-18.8% (inactive)"}
{"smiles": "O=C(Nc1ccc2c(c1)OCCO2)c1cnccn1", "activity change, negative = growth inhibition": "-10.2% (inactive)"}
{"smiles": "Cc1ccc(CN(CC(=O)NC2CCCCC2)C(=O)c2csnn2)cc1", "activity change, negative = growth inhibition": "-5.16% (inactive)"}
{"smiles": "COC(=O)CCCCC1=CCC2C(=O)C=C(O)C2C1", "note": "(stereo not given)", "activity change, negative = growth inhibition": "-19.3% (inactive)"}
{"smiles": "O=C(O)c1ccc(NN=CC2=C(N3CCOCC3)/C(=C/c3ccccc3)CC2)cc1", "Potency": "1.46 µM (active)"}
{"smiles": "COc1cccc(NC(=O)NCCN2CCCCC2)c1", "activity change, negative = growth inhibition": "-17.9% (inactive)"}
{"smiles": "CCOC(=O)C1CCN(S(=O)(=O)c2cc(F)ccc2OC)CC1", "activity change, negative = growth inhibition": "-16.9% (inactive)"}
{"smiles": "CN(C)/C=C(\\C#N)C(=O)c1cccnc1Oc1ccc(F)cc1F", "activity change, negative = growth inhibition": "-19.9% (inactive)"}
{"smiles": "Cc1cccc(NC(=O)NC(=S)NC(=O)c2ccccc2)c1", "Potency": "8.2 µM (active)"}
{"smiles": "Cc1cc(=O)n2nc(N3CCCC(C(=O)NCc4cccc(Cl)c4)C3)sc2n1", "note": "(stereo not given)", "activity change, negative = growth inhibition": "-1.83% (inactive)"}
{"smiles": "Cn1cccc1C(=O)N1CCC2(CC1)CN(c1cccc(-c3ccccc3)c1)C2", "Potency": "18.4 µM (active)"}
{"smiles": "CCOc1ccc(C(=O)NC(=S)Nc2ccc(NC(=O)C(C)C)cc2)cc1[N+](=O)[O-]", "activity change, negative = growth inhibition": "-16.5% (inactive)"}
{"smiles": "COc1ccc(C(=O)NC2=NCCS2)c(OC)c1", "activity change, negative = growth inhibition": "-19% (inactive)"}
{"smiles": "CC(O)c1ccc(OCCN(C)c2ccccn2)cc1", "note": "(stereo not given)", "activity change, negative = growth inhibition": "4.7% (inactive)"}
{"smiles": "O=C(O)c1ccccc1/C=N/Nc1ccc(S(=O)(=O)Nc2ccc(Cl)cc2)cc1[N+](=O)[O-]", "activity change, negative = growth inhibition": "-4.1% (inactive)"}
{"smiles": "O=C1N(Cc2ccccc2)c2ccc(Cl)cc2C1(O)c1c[nH]c2ccccc12", "note": "(stereo not given)", "Potency": "23.1 µM (active)"}
{"smiles": "COc1ccc(S(=O)(=O)N2CCC(C(=O)N3CCCC3)CC2)cc1C", "activity change, negative = growth inhibition": "-14.2% (inactive)"}
{"smiles": "CCOC(CNC(=O)C(=O)NCC(c1ccco1)N1CCN(c2ccc(OC)cc2)CC1)OCC", "note": "(stereo not given)", "activity change, negative = growth inhibition": "-12.4% (inactive)"}
{"smiles": "CN(Cc1ccccc1)S(=O)(=O)c1nnc(NC(=O)c2ccccc2F)s1", "activity change, negative = growth inhibition": "-20.1% (inactive)"}
{"smiles": "O=C(CC(NC(=O)c1ccccc1)c1ccccc1)Nc1ccc(F)c(F)c1", "note": "(stereo not given)", "activity change, negative = growth inhibition": "-26.2% (inactive)"}
{"smiles": "O=C(O)CSCC(=O)Nc1ccc(C(F)(F)F)cc1", "activity change, negative = growth inhibition": "17.9% (inactive)"}
{"smiles": "CCOC(=O)CSc1nnc(-c2ccc([N+](=O)[O-])cc2)o1", "activity change, negative = growth inhibition": "0.129% (inactive)"}
{"smiles": "CC(=O)Nc1ccc(S(=O)(=O)NNC(=O)CCc2ccccc2)cc1", "activity change, negative = growth inhibition": "4.6% (inactive)"}
{"smiles": "COC(C[C@@H](O)C[C@H](O)[C@H](C)OCc1ccccc1)OC", "activity change, negative = growth inhibition": "-2.51% (inactive)"}
{"smiles": "CSc1ncnc2c1ncn2CCCNCC1CCCCC1", "activity change, negative = growth inhibition": "-26.5% (inactive)"}
{"smiles": "CCC(=C/c1sc2ccc3ccccc3c2[n+]1C)/C=C1\\Sc2ccc3ccccc3c2N1C", "Potency": "0.231 µM (active)"}
{"smiles": "CN(CC(=O)NNC(=O)CNC(=O)c1ccccc1Cl)S(=O)(=O)c1ccc(Cl)cc1", "activity change, negative = growth inhibition": "-22% (inactive)"}
{"smiles": "CN1CCN(CCC(=O)N/N=C/C=C2\\N(C)c3ccccc3C2(C)C)CC1", "activity change, negative = growth inhibition": "-20.6% (inactive)"}
{"smiles": "CCOC(=O)C1=C(C)NC(=S)NC1c1cccs1", "note": "(stereo not given)", "activity change, negative = growth inhibition": "2.09% (inactive)"}
{"smiles": "Cc1ccc2nc(COc3cccc(NC(=O)c4cccc(Cl)c4)c3)cc(=O)n2c1", "activity change, negative = growth inhibition": "5.1% (inactive)"}
{"smiles": "CN(C)CCSc1nc(N)c2c3c(sc2n1)COC(C)(C)C3", "activity change, negative = growth inhibition": "-2.4% (inactive)"}
